The campaign covered roughly 5,500 compounds. About 2,000 (36%) were called active. About 18% were inconclusive and are not listed. No stated cut-off is given here; in the data, active means normalized growth mostly below about 0.91 (no sharp cut-off); inconclusive means no clear call, values can overlap the other calls; inactive means mostly above about 0.92. The list shows a part of the results.
Assay: chemical genetic growth profiling, strain panel (AID 1159580);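 further: tested at 20 µM; growth read once vehicle control cultures reached saturation at 30 °C; 1 = growth at the plate median or of vehicle wells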
Conditions: S. cerevisiae deletion strains, growth OD

Measured: normalized growth

COc1ccc(C(=O)c2ccccc2)c(O)c1O
active: locus YDL185W, strain tfp1, stronger effect = lower value 0.901 | locus YDL192W, strain arf1, stronger effect = lower value 0.892 | locus YDR137W, strain rgp1, stronger effect = lower value 0.787 | locus YDR502C, strain sam2, stronger effect = lower value 0.9 | locus YER155C, strain BEM2 (second series), stronger effect = lower value 0.81 | locus YGL078C, strain dbp3, stronger effect = lower value 0.909 | locus YGR135W, strain pre9, stronger effect = lower value 0.846 | locus YGR252W, strain gcn5, stronger effect = lower value 0.698 | locus YJL095W, strain BCK1, stronger effect = lower value 0.724 | locus YKR001C, strain vps1, stronger effect = lower value 0.781 | locus YLR262C, strain YPT6 (second series), stronger effect = lower value 0.843 | locus YLR418C, strain cdc73, stronger effect = lower value 0.825 | locus YMR058W, strain fet3, stronger effect = lower value 0.897 | locus YNL271C, strain bni1, stronger effect = lower value 0.908 | locus YNL307C, strain MCK1, stronger effect = lower value 0.906 | locus YNR052C, strain pop2, stronger effect = lower value 0.896 | locus YPR163C, strain tif3, stronger effect = lower value 0.813 | locus YPR167C, strain met16, stronger effect = lower value 0.919
inactive: locus YAL013W, strain DEP1, stronger effect = lower value 0.929 | locus YAL021C, strain ccr4, stronger effect = lower value 0.981 | locus YAL026C, strain drs2, stronger effect = lower value 0.973 | locus YAL030W, strain snc1, stronger effect = lower value 0.974 | locus YBL061C, strain skt5, stronger effect = lower value 0.973 | locus YBR009C, strain hhf1, stronger effect = lower value 0.973 | locus YBR021W, strain FUR4, stronger effect = lower value 0.853 | locus YBR023C, strain chs3, stronger effect = lower value 0.969 | locus YBR171W, strain sec66, stronger effect = lower value 0.945 | locus YBR229C, strain ROT2, stronger effect = lower value 0.999 | locus YBR231C, strain swc5, stronger effect = lower value 0.962 | locus YBR279W, strain paf1, stronger effect = lower value 0.957 | locus YCL011C, strain gbp2, stronger effect = lower value 0.968 | locus YCL016C, strain dcc1, stronger effect = lower value 0.986 | locus YCL029C, strain bik1, stronger effect = lower value 0.956 | locus YCL061C, strain MRC1, stronger effect = lower value 0.968 | locus YCL069W, strain vba3, stronger effect = lower value 0.986 | locus YCR088W, strain abp1, stronger effect = lower value 0.981 | locus YDL005C, strain med2, stronger effect = lower value 0.971 | locus YDL035C, strain GPR1, stronger effect = lower value 0.974 | locus YDL040C, strain nat1, stronger effect = lower value 0.985 | locus YDL074C, strain BRE1, stronger effect = lower value 0.868 | locus YDL101C, strain DUN1, stronger effect = lower value 0.953 | locus YDL134C, strain PPH21, stronger effect = lower value 0.904 | locus YDR001C, strain nth1, stronger effect = lower value 0.975 | locus YDR069C, strain doa4, stronger effect = lower value 0.939 | locus YDR101C, strain arx1, stronger effect = lower value 0.983 | locus YDR159W, strain sac3, stronger effect = lower value 0.975 | locus YDR162C, strain NBP2, stronger effect = lower value 0.947 | locus YDR195W, strain ref2 1.02 | locus YDR297W, strain sur2, stronger effect = lower value 0.966 | locus YDR318W, strain mcm21, stronger effect = lower value 0.933 | locus YDR334W, strain swr1, stronger effect = lower value 0.951 | locus YDR335W, strain msn5, stronger effect = lower value 0.97 | locus YDR388W, stronger effect = lower value 0.962 | locus YDR392W, strain spt3, stronger effect = lower value 0.851 | locus YEL003W, strain gim4, stronger effect = lower value 0.96 | locus YEL037C, strain rad23, stronger effect = lower value 0.964 | locus YEL061C, strain CIN8 (second series), stronger effect = lower value 0.974 | locus YEL061C, strain CIN8, stronger effect = lower value 0.967 | locus YER015W, strain faa2, stronger effect = lower value 0.965 | locus YER016W, strain bim1, stronger effect = lower value 0.972 | locus YER110C, stronger effect = lower value 0.936 | locus YER111C, strain swi4, stronger effect = lower value 0.97 | locus YER155C, strain BEM2, stronger effect = lower value 1.02 | locus YER167W, strain BCK2, stronger effect = lower value 0.997 | locus YFR010W, strain ubp6, stronger effect = lower value 0.937 | locus YGL086W, strain mad1, stronger effect = lower value 0.937 | locus YGL167C, strain pmr1, stronger effect = lower value 0.955 | locus YGL173C, strain kem1, stronger effect = lower value 0.948 | locus YGL227W, strain vid30, stronger effect = lower value 0.99 | locus YGL240W, strain doc1, stronger effect = lower value 0.92 | locus YGL248W, strain PDE1, stronger effect = lower value 0.92 | locus YGL253W, strain hxk2, stronger effect = lower value 0.979 | locus YGR078C, strain PAC10, stronger effect = lower value 0.891 | locus YHR013C, strain ard1, stronger effect = lower value 0.941 | locus YHR027C, strain rpn1, stronger effect = lower value 0.959 | locus YHR030C, strain SLT2, stronger effect = lower value 0.979 | locus YHR079C, strain IRE1 (second series), stronger effect = lower value 0.932 | locus YHR094C, strain hxt1, stronger effect = lower value 0.955 | locus YHR129C, strain ARP1, stronger effect = lower value 0.927 | locus YHR142W, strain chs7, stronger effect = lower value 0.939 | locus YHR200W, strain rpn10, stronger effect = lower value 0.937 | locus YIL066C, strain RNR3, stronger effect = lower value 0.976 | locus YIL073C, strain SPO22, stronger effect = lower value 0.897 | locus YIL125W, strain kgd1, stronger effect = lower value 0.969 | locus YIR030C, strain dcg1, stronger effect = lower value 0.958 | locus YJL092W, strain hpr5, stronger effect = lower value 0.967 | locus YJL095W, strain BCK1 (second series), stronger effect = lower value 0.971 | locus YJL115W, strain asf1, stronger effect = lower value 0.945 | locus YJL129C, strain trk1, stronger effect = lower value 0.966 | locus YJL134W, strain LCB3, stronger effect = lower value 0.991 | locus YJL154C, strain vps35, stronger effect = lower value 0.972 | locus YJL164C, strain tpk1, stronger effect = lower value 0.96 | locus YJL166W, strain qcr8, stronger effect = lower value 0.973 | locus YJL168C, strain set2, stronger effect = lower value 0.96 | locus YJL187C, strain SWE1 (second series), stronger effect = lower value 0.885 | locus YJL187C, strain SWE1, stronger effect = lower value 0.971 | locus YJR043C, strain POL32, stronger effect = lower value 0.942 | locus YKL009W, strain mrt4, stronger effect = lower value 0.933 | locus YKL068W, stronger effect = lower value 0.957 | locus YKL085W, strain MDH1 (second series), stronger effect = lower value 0.963 | locus YKL085W, strain MDH1, stronger effect = lower value 0.963 | locus YKL160W, strain elf1, stronger effect = lower value 0.971 | locus YKR026C, strain gcn3, stronger effect = lower value 0.964 | locus YKR091W, strain srl3, stronger effect = lower value 0.978 | locus YLL001W, strain dnm1, stronger effect = lower value 0.974 | locus YLL026W, stronger effect = lower value 0.988 | locus YLL041C, strain sdh2, stronger effect = lower value 0.957 | locus YLR027C, strain aat2, stronger effect = lower value 0.975 | locus YLR039C, strain RIC1, stronger effect = lower value 0.788 | locus YLR058C, strain SHM2, stronger effect = lower value 0.933 | locus YLR102C, strain apc9, stronger effect = lower value 0.974 | locus YLR221C, strain rsa3, stronger effect = lower value 0.98 | locus YLR258W, strain gsy2, stronger effect = lower value 0.97 | locus YLR262C, strain YPT6, stronger effect = lower value 0.824 | locus YLR268W, strain sec22, stronger effect = lower value 0.907 | locus YLR320W, strain mms22, stronger effect = lower value 0.936 | locus YLR330W, strain CHS5, stronger effect = lower value 0.947 | locus YLR342W, strain FKS1 (second series), stronger effect = lower value 0.851 | locus YLR342W, strain FKS1, stronger effect = lower value 0.977 | locus YLR357W, strain rsc2, stronger effect = lower value 0.885 | locus YLR370C, strain arc18, stronger effect = lower value 0.975 | locus YLR371W, strain rom2, stronger effect = lower value 0.948 | locus YLR384C, strain iki3, stronger effect = lower value 0.968 | locus YML016C, strain PPZ1, stronger effect = lower value 0.979 | locus YML032C, strain rad52, stronger effect = lower value 0.926 | locus YML120C, strain ndi1, stronger effect = lower value 0.967 | locus YML124C, strain tub3, stronger effect = lower value 0.957 | locus YMR078C, strain ctf18, stronger effect = lower value 0.931 | locus YMR125W, strain sto1, stronger effect = lower value 0.97 | locus YMR129W, stronger effect = lower value 0.973 | locus YMR205C, strain PFK2, stronger effect = lower value 0.991 | locus YMR223W, strain ubp8, stronger effect = lower value 0.909 | locus YMR231W, strain pep5, stronger effect = lower value 0.973 | locus YMR307W, strain GAS1, stronger effect = lower value 0.983 | locus YNL067W, strain RPL9B, stronger effect = lower value 0.918 | locus YNL071W, strain lat1, stronger effect = lower value 0.971 | locus YNL153C, strain GIM3, stronger effect = lower value 0.906 | locus YNL209W, strain ssb2, stronger effect = lower value 0.965 | locus YNL233W, strain BNI4, stronger effect = lower value 0.895 | locus YNL248C, strain rpa49, stronger effect = lower value 0.984 | locus YNL250W, strain rad50, stronger effect = lower value 0.9 | locus YNL298W, strain CLA4, stronger effect = lower value 0.965 | locus YNL322C, strain KRE1 (second series), stronger effect = lower value 0.978 | locus YNR049C, strain mso1, stronger effect = lower value 0.983 | locus YOL006C, strain TOP1, stronger effect = lower value 0.69 | locus YOL012C, strain htz1 0.47 | locus YOL147C, strain pex11, stronger effect = lower value 0.963 | locus YOR001W, strain rrp6, stronger effect = lower value 0.955 | locus YOR061W, strain CKA2, stronger effect = lower value 0.989 | locus YOR069W, strain VPS5, stronger effect = lower value 0.948 | locus YOR070C, strain gyp1, stronger effect = lower value 0.975 | locus YOR080W, strain dia2, stronger effect = lower value 0.989 | locus YOR083W, strain WHI5, stronger effect = lower value 0.953 | locus YOR106W, strain vam3, stronger effect = lower value 0.932 | locus YOR136W, strain idh2, stronger effect = lower value 0.952 | locus YOR144C, strain elg1, stronger effect = lower value 0.971 | locus YOR184W, strain ser1, stronger effect = lower value 0.996 | locus YOR265W, strain rbl2, stronger effect = lower value 0.973 | locus YOR270C, strain vph1, stronger effect = lower value 0.854 | locus YOR290C, strain snf2, stronger effect = lower value 0.929 | locus YOR316C, strain cot1, stronger effect = lower value 0.948 | locus YPL051W, strain arl3, stronger effect = lower value 0.936 | locus YPL078C, strain atp4, stronger effect = lower value 0.975 | locus YPL106C, strain sse1, stronger effect = lower value 0.901 | locus YPL240C, strain hsp82, stronger effect = lower value 0.954 | locus YPL241C, strain CIN2, stronger effect = lower value 0.977 | locus YPR119W, strain clb2, stronger effect = lower value 0.947 | locus YPR141C, strain kar3, stronger effect = lower value 0.923 | strain wtn01, stronger effect = lower value 0.971

Reference: PubChem BioAssay AID1159580 (chemical genetic matrix, 2015)
